Assay outcomes deposited in PubChem by National Center for Advancing Translational Sciences (NCATS).
The list is not random: actives were taken first. Their share in the collection is about 19%.
VP16 counter: VP16 counterscreen qHTS for inhibitors of ROR gamma transcriptional activity. Drosophila S2 Gal4-VP16 UAS-luciferase, luminescence, 20 h. Potency, µM (titrated, usually from 53.6 µM), for inactives: at the top dose activity, negative = inhibition, hits mostly inhibitors. 310,000 compounds, 3.5% hits;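 also: Gal4-VP16 expression switched on by copper sulfate through the metallothionein promoter; nearly all actives have a fitted effect of over 50% in size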
TDP1 cell CPT: qHTS for Inhibitors of human tyrosyl-DNA phosphodiesterase 1 (TDP1): qHTS in cells in presence of CPT | chicken DT40 Tdp1-/-;hTDP1 cells + 20 nM CPT, ATP luminescence, 48 h | Potency, µM (top dose mostly 46.2 µM), for inactives: at the highest dose activity change, negative = growth inhibition, most hits filed as inhibitors | 420,000 compounds, 12% hits; also: nearly all actives have a fitted effect of over 55% in size
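Cell growth measured by CellTiter-Glo luminescence after a minimum 48 h, 37 C compound exposure with 20 nM CPT in Tdp1-knockout DT40 cells stably expressing hTDP1, seeded 400/well; qHTS titration format.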
RORg inh: qHTS for inhibitors of ROR gamma transcriptional activity | Drosophila S2 Gal4-RORgamma UAS-luciferase reporter, 20 h | AID 2551, 2010 | 310,000 compounds, 5.4% hits | Potency, µM (highest dose often 53.6 µM), for inactives: top-dose activity change, negative = inhibition, hits mostly inhibitors | Nuclear receptor ROR-gamma (Mus musculus), P51450; also: nearly all actives have a fitted effect of over 60% in size
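Read-out: Photinus luciferase luminescence; inhibitors lower reporter signal. Insect Schneider cells with Gal4-ROR gamma fusion under metallothionein promoter, UAS reporter; 700 uM final copper sulfate induction, 20 hr, ambient temperature.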
TDP1 block: qHTS Assay for Inhibitors of Tyrosyl-DNA Phosphodiesterase (TDP1) | recombinant TDP1, AlphaScreen DNA substrate cleavage | Potency, µM (series often up to 130 µM), for inactives: at the highest dose activity change, negative = inhibition, most hits filed as inhibitors | 350,000 compounds, 0.28% hits; also: nearly all actives have a fitted effect of over 40% in size
Target sequence (Q9NUW8 whole entry, looked up): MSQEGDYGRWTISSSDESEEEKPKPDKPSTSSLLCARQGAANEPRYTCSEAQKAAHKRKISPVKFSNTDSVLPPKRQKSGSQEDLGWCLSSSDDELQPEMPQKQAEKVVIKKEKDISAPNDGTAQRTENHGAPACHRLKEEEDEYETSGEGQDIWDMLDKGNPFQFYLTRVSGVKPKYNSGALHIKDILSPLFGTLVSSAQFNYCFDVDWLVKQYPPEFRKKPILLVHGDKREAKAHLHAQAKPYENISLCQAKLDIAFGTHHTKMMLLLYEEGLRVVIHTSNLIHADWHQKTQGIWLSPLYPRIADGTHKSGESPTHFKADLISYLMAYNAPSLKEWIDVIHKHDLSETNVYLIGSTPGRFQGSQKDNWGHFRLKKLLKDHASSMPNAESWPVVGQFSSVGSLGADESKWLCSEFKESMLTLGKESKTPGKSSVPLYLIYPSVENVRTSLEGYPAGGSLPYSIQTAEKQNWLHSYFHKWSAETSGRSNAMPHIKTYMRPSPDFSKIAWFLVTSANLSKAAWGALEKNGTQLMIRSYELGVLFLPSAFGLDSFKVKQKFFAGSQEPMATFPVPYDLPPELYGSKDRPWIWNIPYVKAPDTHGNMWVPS
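Signal: AlphaScreen proximity between streptavidin donor and anti-FITC acceptor beads on intact substrate. Reaction: Tdp1 1 nM, substrate 15 nM final, 5 min RT after 15 min compound preincubation.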
DT40 TDP1 no CPT: qHTS for Inhibitors of human tyrosyl-DNA phosphodiesterase 1 (TDP1): qHTS in cells in absence of CPT; DT40 Tdp1-/- hTDP1 cells, no CPT, ATP luminescence, 48 h; Potency, µM (series often up to 46.2 µM), inactives show top-dose activity change, negative = growth inhibition, most hits filed as inhibitors; 420,000 compounds, 15% hits; AID 686978, 2013; also: nearly all actives have a fitted effect of over 55% in size
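Readout: luminescence from CellTiter-Glo after 30 min in the dark at RT. Cells: DT40 Tdp1-/- with stable hTDP1, 400/well. Exposure: compounds alone, ≥48 hr, 37 °C.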
The depositor's hits bear a star; [ ] = another dose, or the depositor's remark. Calls follow the shape of the dose curve; as a rule, active = well fitted curve in the direction sought with a large enough effect; inconclusive = small, poorly fitted or top-dose-only effect, or another doubt; inactive = no such curve, though single readings can be large; an effect the other way counts as inactive or inconclusive. % is scaled to controls: 0 for no effect and ±100 for the full control effect; potency is read from the fitted curve at half-maximal effect.

`CC(C)n1c(N2CCN(C(=O)c3cccs3)CC2)nc2ccccc21` gave VP16 counter -1%, TDP1 cell CPT inconclusive, RORg inh -9%, TDP1 block 7% and DT40 TDP1 no CPT 23µM*.
Screening CC(NC(=O)COC(=O)Cc1ccsc1)C1CC2CCC1C2 (centres undefined) returned VP16 counter 4%, TDP1 cell CPT inconclusive, RORg inh -36%, TDP1 block -8% and DT40 TDP1 no CPT -11%.
Screening COc1ccc([N+](=O)[O-])cc1-c1[nH]c(-c2ccc(C(=O)O)cc2)nc1-c1ccccc1 returned VP16 counter 0%, TDP1 cell CPT -6%, RORg inh 4% and DT40 TDP1 no CPT -1%.
Screening CC(C)Oc1cccc(-c2cc(C(=O)N3CCN(S(C)(=O)=O)CC3)c3ccccc3n2)c1 returned VP16 counter -20%, TDP1 cell CPT inconclusive, RORg inh 6%, TDP1 block 9% and DT40 TDP1 no CPT 10µM*.
For O=C(NC1CCCCC1)c1ccc(CSc2nc3ccncc3n2Cc2ccccc2)cc1 the results were TDP1 cell CPT inconclusive, TDP1 block 5% and DT40 TDP1 no CPT 21µM*.
O=C1CCC(C(=O)N2CCN(c3ccc(F)cc3)CC2)CN1CC1CCCCC1 (centres undefined) was read as VP16 counter -2%, TDP1 cell CPT inconclusive, RORg inh 24%, TDP1 block 8% and DT40 TDP1 no CPT -9%.
Screening Cn1c(=O)c(=O)n(C)c2cc(S(=O)(=O)CCC(=O)NCc3ccccc3)ccc21 returned VP16 counter -1%, TDP1 cell CPT -7%, RORg inh -31% and DT40 TDP1 no CPT -8%.
For CC(=O)c1c(C(C)=O)c(C)n(-c2nc(-c3ccc(Br)cc3)c(C)s2)c1C the results were VP16 counter -2%, TDP1 cell CPT 18µM*, RORg inh -26%, TDP1 block 4% and DT40 TDP1 no CPT 16µM*.
For COC(=O)c1ccc(N=C2S/C(=C\c3cc(C)n(-c4cccnc4)c3C)C(=O)N2C)cc1 the results were VP16 counter -2%, TDP1 cell CPT inconclusive, RORg inh 29%, TDP1 block 1% and DT40 TDP1 no CPT 18µM*.
For CC(C)NS(=O)(=O)c1ccc(CCC(=O)N2CCCC2)cc1 the results were VP16 counter -12%, TDP1 cell CPT 8%, RORg inh -16%, TDP1 block 5% and DT40 TDP1 no CPT -1%.
For Cc1cccc(N2NC(=O)/C(=C/c3ccc(-c4ccc(Cl)c(C(=O)O)c4)o3)C2=O)c1 the results were VP16 counter 0%, TDP1 cell CPT 21%, RORg inh 0%, TDP1 block 11µM* and DT40 TDP1 no CPT 0%.
Screening CCCS(=O)(=O)NC(=O)C1(C)CCCN(C(=O)c2c(F)ccc(C)c2F)C1 (centres undefined) returned TDP1 cell CPT -2% and DT40 TDP1 no CPT -7%.
Screening COc1ccc(C2=C(Nc3ccc(C)cc3)c3ccccc3C2=O)cc1 returned VP16 counter -16%, TDP1 cell CPT 5.2µM*, RORg inh 15%[10 µM], TDP1 block 3% and DT40 TDP1 no CPT inconclusive.
Screening O=C(c1ccc(S(=O)(=O)NCc2ccco2)cc1)N1CCCC1 returned VP16 counter -4%, TDP1 cell CPT -19%, RORg inh 4%, TDP1 block 7% and DT40 TDP1 no CPT -1%.
Cc1cc2c(o1)CC(C)(C)CC2=O was read as VP16 counter 2%, TDP1 cell CPT 7%, RORg inh 9% and DT40 TDP1 no CPT 0%.
For Fc1ccc(C(NCCc2ccc(Cl)cc2)c2nnc(-c3ccccc3)o2)c(Cl)c1 (centres undefined) the results were TDP1 cell CPT inconclusive, TDP1 block 2% and DT40 TDP1 no CPT inconclusive.
`O=C(CSc1nnc(-c2ccc(O)cc2)o1)c1ccc(Br)cc1` gave TDP1 cell CPT inconclusive, TDP1 block 3% and DT40 TDP1 no CPT inconclusive.
For CC(C)COP(=O)(c1ccc(N(C)C)cc1)C(O)c1ccncc1 (centres undefined) the results were VP16 counter -10%, TDP1 cell CPT -3%, RORg inh 27%, TDP1 block 1% and DT40 TDP1 no CPT -18%.
O=C(c1cnc(N2CCCCC2)c2ccccc12)N1CCN(c2ccc(Cl)cc2)CC1 was read as TDP1 cell CPT 15µM*, TDP1 block -2% and DT40 TDP1 no CPT 23µM*.
`CCc1ccc([C@H]2C(C(=O)O)=C[C@@H](C(C)(C)C)N2S(=O)(=O)c2ccc(C)cc2)cc1` gave TDP1 cell CPT -13%, TDP1 block 3% and DT40 TDP1 no CPT -22%.
`O=C(COc1ccc(Cl)cc1)Nc1ccc2nc(SCC(=O)N3CCOCC3)sc2c1` gave TDP1 cell CPT inconclusive, TDP1 block 6% and DT40 TDP1 no CPT 15µM*.
`CCN1CCN(c2ncnc3c2oc2nc(C(C)C)c4c(c23)CCC4)CC1` gave VP16 counter -1%, RORg inh -16% and TDP1 block 6%.
Screening COc1ccccc1N1CCN(C(CNC(=O)C2CCCCC2)c2cccnc2)CC1 (centres undefined) returned VP16 counter -1%, TDP1 cell CPT 8.2µM*, RORg inh inconclusive, TDP1 block 1% and DT40 TDP1 no CPT 10µM*.
Screening COc1ccc(/C(N)=N/OC(=O)c2cccs2)cc1OC returned VP16 counter 4%, TDP1 cell CPT 12µM*, RORg inh -11%, TDP1 block 3% and DT40 TDP1 no CPT inconclusive.
`COc1ccc(C(=O)/C=C/C(=O)N(CC(=O)NC2CCCCC2)Cc2ccccc2)c(O)c1` gave VP16 counter -26%, TDP1 cell CPT 1.5µM*, RORg inh 14%, TDP1 block -2% and DT40 TDP1 no CPT 2.1µM*.
`Clc1ccc(-c2nc3c4ccccc4ccn3c2Cc2cccc(Cl)c2)cc1` gave TDP1 cell CPT inconclusive and DT40 TDP1 no CPT 7.3µM*.
For COC(=O)/C=C1\SC(=NC(=O)c2cccc(Cl)c2)NC1=O the results were VP16 counter 1%, TDP1 cell CPT 21µM*, RORg inh -28%, TDP1 block 3% and DT40 TDP1 no CPT inconclusive.
`COCC(=O)Nc1cc(C)cn(Cc2c(F)cccc2Cl)c1=O` gave VP16 counter 4%, TDP1 cell CPT inconclusive, RORg inh 10%[1.91 µM] and DT40 TDP1 no CPT inconclusive.
